Reference: PubChem BioAssay AID2391 (Southern Research Specialized Biocontainment Screening …, 2010)
Values joined by “and” are separate entries in the source; they are usually repeats but may differ in a detail not shown here. Equal values may be shown once. The whole screen tested about 310,000 compounds, of which about 410 (0.13%) were called active. Not shown: some 2% with an inconclusive outcome. How the calls were made is not given here. Not all results are given here. Entries with a potency or affinity are not part of this list.

Assay: RSV antiviral activity via CPE protection, HEp-2 cells, primary 10 µM value included (AID 2391)
Settings: RSV-induced CPE inhibition, at 10 µM, hits give high values

CPE inhibition, inactive:
COc1ccccc1CNC(=O)c1ccc(CS(=O)Cc2cccc(Cl)c2)o1 (stereo not drawn) 4.42%
Cc1ccc(C2c3c(C)nn(-c4ccc([N+](=O)[O-])cc4)c3N=C3C(=O)Nc4ccccc4N32)cc1 (stereo not drawn) 3.63%
Cc1nn(-c2ccc([N+](=O)[O-])cc2)c2c1C(c1ccc(OC(F)F)cc1)N1C(=N2)C(=O)Nc2ccccc21 (stereo not drawn) 6.37%
O=C(c1ccc(F)cc1)C1CCN(C(=S)Nc2ccccc2Cl)CC1 2.44%
Cc1nn(Cc2ccc(Cl)cc2)c(C)c1NC(=O)c1cc(C(C)C)on1 7.7%
Cc1cc(C(=O)Nc2c(C)nn(Cc3c(Cl)cccc3Cl)c2C)no1 -0.07%
Cc1cc(C)n2nc(C(=O)N/N=C/c3c4ccccc4cc4ccccc34)nc2n1 3.03%
CCCCN(CC)Cc1c(C)[nH]c2c(ccc3ccccc32)c1=O 0.96%
COc1ccc(S(=O)(=O)NCc2ccco2)cc1NC(=O)c1ccccc1 3.54%
COc1ccc(S(N)(=O)=O)cc1-c1nnc2c3ccccc3c(C)nn12 6.57%
Cc1nn2c(-c3ccccc3)nnc2c2ccccc12 -0.87%
COc1ccc(S(=O)(=O)NCc2ccco2)cc1N(C)S(=O)(=O)c1ccccc1 2.02%
Cc1ccccc1-c1nnc2c3ccccc3c(C)nn12 -1.91%
COc1ccc(-c2nnc3c4ccccc4c(C)nn23)cc1 4.75%
Cc1ccc(N2C(=O)c3ccc(N)cc3C2=O)cc1 1%
COc1cc(SC)ccc1C(=O)Nc1ccc2c(c1)OCCO2 49.8%
CC(=O)Nc1ccc(OCC(O)Cn2nc(C)nc2C)cc1 (stereo not drawn) -1.49%
COc1ccc(CN(C(=O)c2oc3cc(C)c(C)cc3c2C)C2CCS(=O)(=O)C2)cc1OC (stereo not drawn) 5.1%
Cc1ccc(Cl)cc1NS(=O)(=O)c1ccc2oc(=O)ccc2c1 15.7%
O=C(COC(=O)c1ccc(OC(F)F)cc1)NC(=O)NC1CCCC1 2.84%
CC(=O)Nc1ccc(NC(=O)CCn2nnc3ccccc32)cc1 -1.57%
C=CCNC(=O)COC(=O)c1cc(S(=O)(=O)N2CCCCC2)ccc1Cl 0.67%
COc1ccc(-c2cc(C(=O)O)c3ccccc3n2)c(OC)c1 0.21%
O=C(O)c1cc(-c2ccc(-c3ccc(F)cc3)o2)nc2ccccc12 7.68%
O=C(O)c1cc(-c2cccs2)nc2ccc(F)cc12 -0.75%
COc1ccc(-c2cc(C(=O)N3CCCC3)c3ccccc3n2)cc1 3%
O=S(=O)(c1ccc(C2CCCCC2)cc1)N1CCOCC1 15.3%
O=C(CO/N=C/c1ccccc1)Nc1c(F)c(F)c(F)c(F)c1F 2.75%
COc1ccc(NC(=O)CN(C)C(=O)CCCc2nc3ccccc3s2)cc1 2.07%
Cc1cc(Cl)ccc1OCCCC(=O)N1CCN(C(=O)c2ccco2)CC1 17.5%
Cc1cc(SCC(=O)c2ccccc2)n2ncc(-c3ccccc3)c2n1 4.59%
Cc1ccc2nc(C)cc(SCC(=O)N/N=C/c3ccco3)c2c1 1.6%
CCCCCc1nc2c(c(=O)c3ccccc3n2C)c(=O)n1Cc1ccc(OC)cc1 56.9%
COCCn1c(-c2cccc(Br)c2)nc2c(c(=O)c3ccccc3n2C)c1=O 45.9%
COc1ccc(Cn2c(-c3ccccc3C)nc3c(c(=O)c4ccccc4n3C)c2=O)cc1 52.8%
CCc1nc2sc3ccccc3c(=O)c2c(=O)n1Cc1ccco1 10.5%
COCCn1c(-c2ccc(Cl)cc2)nc2c(c(=O)c3ccccc3n2C)c1=O 8.68%
COc1ccc(Cn2c(-c3ccc(C)cc3)nc3c(c(=O)c4ccccc4n3C)c2=O)cc1 3.47%
COc1ccc(Cn2c(-c3ccco3)nc3c(c(=O)c4ccccc4n3C)c2=O)cc1 12.4%
Cn1c2ccccc2c(=O)c2c(=O)n(Cc3ccco3)c(-c3ccc(C(C)(C)C)cc3)nc21 6.32%
COc1ccc(N2CCN(CCNS(=O)(=O)c3ccc(C)cc3)CC2)cc1 -1.19%
CCCCOc1ccc(Cl)cc1CSc1n[nH]c(C)n1 -1.27%
CC(NC(=O)c1c(F)cccc1Cl)c1ccc(-n2ccnc2)cc1 (stereo not drawn) 2.43%
COc1cnn(-c2ccccc2)c(=O)c1SCc1ccc(Cl)c(Cl)c1 5.77%
Fc1ccccc1NC(=S)N1CCN(C/C=C/c2ccccc2)CC1 0.73%
Cc1ccc(C)c(S(=O)(=O)N/N=C/c2ccc(N(C)C)cc2)c1 -0.72%
c1ccc2c(c1)nc1n2CN(Cc2ccc3c(c2)OCO3)CN1 1.87%
Cc1csc(=O)n1CCC(=O)OCC(=O)NNC(=O)c1ccccc1 -2.48%
COc1ccc(CCn2c(-c3ccccc3)nc3c(c(=O)c4ccccc4n3C)c2=O)cc1 2.88%
COc1ccc(CCn2c(C(C)C)nc3c(c(=O)c4ccccc4n3C)c2=O)cc1 4.88%
Cc1ccc(NC(=O)c2cn(-c3cccc(C)n3)cn2)cc1 3.46%
CC(C)C[C@H](NC(=O)c1nc[nH]c1C(=O)NC1CCN(C(=O)OC(C)(C)C)CC1)C(=O)OC(C)(C)C 0.16%
CC(C)C[C@H](NC(=O)c1nc[nH]c1C(=O)N[C@@H](CC(C)C)C(=O)OC(C)(C)C)C(=O)OC(C)(C)C -5.5%
COc1ccc(Cn2cnc3c4cc(F)ccc4n(C)c3c2=O)cc1 1.16%
Cc1occc1C(=O)Nc1cc(C(C)(C)C)on1 -1.18%
CC(C)(C)c1cc(NC(=O)c2ccco2)no1 2.28%
COc1ccc(N(C(=O)CNC(=O)c2ccco2)C(C(=O)NC2CCCC2)c2cccnc2)cc1 (stereo not drawn) -0.22%
NC(=O)c1ccsc1NC(=O)COC(=O)C1CC2CCCC(C1)C2=O (stereo not drawn) 1.41%
COc1ccc(Cl)cc1C(=O)N(Cc1nc(-c2cccc(C)c2)no1)C(C)C 10.2%
COc1ccccc1C(=O)N(Cc1nc(-c2ccc(Cl)cc2)no1)C(C)C 2.22%
CC(C)NS(=O)(=O)c1ccc(CCC(=O)N2CCCC2)cc1 1.63%
CCC1CCCCN1C(=O)c1ccc2nc(Cc3ccc(OC)cc3)oc2c1 (stereo not drawn) 20.7%
Cc1cccc(NC(=O)CNC(=O)CN2C(=O)NC3(CCCCC3C)C2=O)c1C (stereo not drawn) -0.96%
CC1CCCCC12NC(=O)N(CC(=O)Nc1ccccc1-c1ccccc1)C2=O (stereo not drawn) -0.96%
COc1ccc(C(=O)NCc2cc(C)nc3ccccc23)cc1OC 19%
CCOCCCNC(=O)C1CCN(Cc2cccc(OCc3ccccc3)c2)CC1 -0.9%
CCOC(=O)Cn1nnnc1C(CC)N(Cc1cc2ccc(C)cc2[nH]c1=O)C1CCCC1 (stereo not drawn) 0%
CCOC(=O)Cn1nnnc1C(C(C)C)N(Cc1cc2c(C)cc(C)cc2[nH]c1=O)C1CCCC1 (stereo not drawn) 9.34%
CN(Cc1ccccc1)C(=O)CN1C(=O)c2ccc([N+](=O)[O-])cc2C1=O 1.1%
CC(=O)Nc1ccc(NC(=O)COc2ccc(Cl)cc2Cl)cc1 5.13%
N#CCCN(CCC#N)C(=O)COc1ccc(Cl)cc1Cl 2.86%
COc1ccc(NC(=O)Nc2ccc3c(c2)CCC3)c(OC)c1 3.19%
CCOc1ccccc1NC(=O)Nc1ccc2c(c1)CCC2 7.85%
O=C(CCl)NC1CCCc2ccccc21 (stereo not drawn) -0.24%
O=C(NC1CCCc2ccccc21)c1ccc(Br)cc1 (stereo not drawn) 6.09%
COc1cc(C(=O)NCCC(=O)NC2CCCc3ccccc32)cc(OC)c1OC (stereo not drawn) 0.19%
O=C(Cc1ccc(Br)cc1)NC1CCCc2ccccc21 (stereo not drawn) 2.96%
O=c1c2ccccc2ncn1Cc1ccc(Cl)c(Cl)c1 3.3%
Cc1cc(C)[n+]2n1C(=O)C(c1ccccc1)=C2[O-] 3.89% and 3.76%
O=c1c2ccccc2nc2n1C(CSc1ccccc1)CS2 (stereo not drawn) 1.34%
Nc1ccccc1SCC1CSc2nc3ccccc3c(=O)n21 (stereo not drawn) 2.42%
O=c1c2ccccc2nc2n1C(CSCc1ccc(Cl)cc1Cl)CS2 (stereo not drawn) 5.16%
O=C(Nc1ccccc1SCC1CSc2nc3ccccc3c(=O)n21)c1ccccc1 (stereo not drawn) 2.48%
COc1cccc(SCC2CSc3nc4ccccc4c(=O)n32)c1 (stereo not drawn) 7.09%
O=c1c2ccccc2nc2n1C(CSc1ccc(F)cc1)CS2 (stereo not drawn) 2.75%
O=C(OC(C(=O)NC1CCCC1)c1ccccc1F)c1ccco1 (stereo not drawn) 0.45%
Nc1cc(=O)[nH]c(SCC(=O)N2N=C(c3ccc(Cl)cc3)CC2c2ccco2)n1 (stereo not drawn) 7.31%
CCn1c(=O)n(CC(=O)Nc2ccc(F)cc2)c(=O)c2ccccc21 2.36%
CC(=O)OC[C@H]1O[C@@H](Sc2cccc3cccnc23)[C@H](OC(C)=O)[C@@H](OC(C)=O)[C@@H]1OC(C)=O 1.39%
O=C(NC1CC2CCCC(C1)N2C(=O)Nc1ccccc1)C1CC1 (stereo not drawn) 1.59%
O=C(COC(=O)/C=C/c1ccc(C(F)(F)F)cc1)NCC1CCCO1 (stereo not drawn) -1.68%
Cc1sc2nc3c(C(=O)N4CCCC4)cc(C(=O)c4ccccc4O)cn3c(=O)c2c1C 1.18%
CCOC(=O)c1sc2nc3c(SCC(=O)O)cc(C(=O)c4ccccc4O)cn3c(=O)c2c1C 11.9%
